Data published in PubChem BioAssay.
Calls of active or inactive are those of the source. Unless noted, no rule for the calls is given here.

Legend:
[1] = tested on: Wnt5a (protein binding on small-molecule microarray); assay: Wnt5a binders on small-molecule microarray, primary screen, biophysical, 635/667 nm fluorescence (AID 1142); settings: 635 nm fluorescence, higher = more signal;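 also: fluorescence read at 667 nm with signal to noise per printed feature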
[2] = cell viability in Huh7 cells, primary screen, cytotoxicity control for HCV replication inhibitor project, CellTiter-Glo luminescence, basal, 48 h (AID 1143); settings: Huh7 HCV replicon, higher = more signal, called active from +8 up or from −8 down;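 also: Huh7 hepatoma cells carrying a hepatitis C replication reporter with no stimulus; test concentration not given here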
[3] = P. aeruginosa biofilm formation inhibitors, primary screen, PAO1 strain, BacTiter-Glo luminescence, LB-PBS (AID 1144); settings: 12 h, higher = more signal
[4] = CREB reporter modulators without forskolin, primary screen, cell-based, PC12, CRE-LacZ reporter, unstimulated (AID 1145); settings: no forskolin, luminescence, 4.5 h, higher = more signal, called active from +8 up or from −8 down
[5] = CREB reporter modulators under forskolin, primary screen, cell-based, PC12, CRE-LacZ reporter, forskolin-stimulated (AID 1146); settings: luminescence, 4.5 h, higher = more signal, called active from +8 up or from −8 down;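 also: PC12 cells with 6xCRE LacZ reporter stimulated by forskolin 10 µM; beta-galactosidase reporter signal reflecting CREB driven transcription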
[6] = target: Streptavidin (Streptomyces avidinii) (UniProt P22629); assay: streptavidin binders on small-molecule microarray, primary screen, artefact control for SMM compound annotation, biophysical, 635/667 nm fluorescence (AID 1147); settings: streptavidin binding, higher = more signal;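 also: signal reflects streptavidin binding to arrayed compounds as a control protein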
Sequence of Streptavidin (Streptomyces avidinii) (P22629 whole entry, looked up): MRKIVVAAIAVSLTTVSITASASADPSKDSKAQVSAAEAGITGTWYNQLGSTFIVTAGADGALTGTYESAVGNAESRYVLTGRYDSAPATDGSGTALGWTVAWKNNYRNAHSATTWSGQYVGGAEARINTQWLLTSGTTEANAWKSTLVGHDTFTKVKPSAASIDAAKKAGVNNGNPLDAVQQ

[7] = small-molecule binders of probe aInhba, primary screen, biochemical, small-molecule microarray, 635/667 nm fluorescence (AID 1148); settings: higher = more signal;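 also: score merges 667nm spot fluorescence with signal-to-noise for antibody binding to printed compounds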
Torsin-1A (Homo sapiens) [8] = target: Torsin-1A (Homo sapiens) (UniProt O14656); assay: torsin A binders from cell lysate, primary screen, small-molecule microarray, wild-type, 635/667 nm (AID 1149); settings: COS7 hTOR1A-WT lysate, 635 nm fluorescence, higher = more signal
Sequence of Torsin-1A (Homo sapiens) (O14656 whole entry, looked up): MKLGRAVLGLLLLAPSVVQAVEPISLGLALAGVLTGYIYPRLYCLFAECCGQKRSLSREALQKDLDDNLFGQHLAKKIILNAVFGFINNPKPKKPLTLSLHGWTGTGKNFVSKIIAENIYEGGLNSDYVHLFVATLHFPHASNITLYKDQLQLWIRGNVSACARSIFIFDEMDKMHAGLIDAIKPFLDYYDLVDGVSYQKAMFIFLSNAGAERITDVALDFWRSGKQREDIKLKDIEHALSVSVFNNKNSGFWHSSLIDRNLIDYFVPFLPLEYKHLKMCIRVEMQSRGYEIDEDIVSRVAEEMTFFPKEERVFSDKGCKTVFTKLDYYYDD

Torsin-1A (Homo sapiens) [9] = target: Torsin-1A (Homo sapiens) (UniProt O14656); assay: small-molecule binders of mutant TOR1A in lysate, primary screen, cell lysate, small-molecule microarray, COS7 lysate, 635/667 nm fluorescence (AID 1150); settings: COS7 hTOR1A mutant lysate, 635 nm fluorescence, higher = more signal;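 also: score pools 667 nm emission and signal to noise measuring lysate protein binding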
[10] = tested on: Sonic hedgehog protein (Shh); assay: small-molecule binders of Shh protein, primary screen, biochemical, small-molecule microarray, 635/667 nm fluorescence (AID 1151); settings: small-molecule microarray binding, 635 nm fluorescence; higher = more signal;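 also: Shh protein binding to compounds spotted on small-molecule microarray slides; score combines spot fluorescence intensity with signal-to-noise across triplicate slides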
[11] = E. coli DRC41 culture turbidity changes, primary screen, E. coli filamentation inducer project, strain DRC41, OD650, 48 h (AID 1152);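 also: E. coli MC1000 strain DRC41 lacking acrAB efflux pump and sulA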; settings: E. coli DRC41 (acrAB sulA), higher = more signal, called active from +8 up or from −8 down
[12] = small-molecule binders of probe aLefty1, primary screen, biochemical, small-molecule microarray, 635/667 nm fluorescence (AID 1153); settings: higher = more signal;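 also: score merges spot fluorescence with signal-to-noise ratio from the scanned slide images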
[13] = PSAC antagonists in infected red cells, primary screen, cell-based, P. falciparum Indochina, OD700, 1 h (AID 1154); settings: P. falciparum Indochina infected RBC osmotic lysis, higher = more signal, called active from +8 up or from −8 down
[14] = PSAC antagonists in infected red cells, primary screen, cell-based, P. falciparum Indochina, OD700, 2 h (AID 1155);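 also: lysis reports solute entry through the parasite surface anion channel PSAC; channel blockers reduce lysis of infected cells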; settings: P. falciparum Indochina infected erythrocytes, osmotic lysis OD700; higher = more signal, called active from +8 up or from −8 down
[15] = osmotic lysis modulators in infected erythrocytes, primary screen, PSAC antagonist project, cell-based, P. falciparum Indochina, OD700, 3 h (AID 1156); settings: higher = more signal, called active from +8 up or from −8 down
[16] = PSAC antagonists in infected red cells, primary screen, cell-based, P. falciparum Indochina, OD700, 18 h (AID 1157); settings: P. falciparum Indochina infected erythrocytes, osmotic lysis OD700, 18 h; higher = more signal, called active from +8 up or from −8 down
[17] = modulators of S6 phosphorylation in cells, primary screen, cell-based, A549, cytoblot, luminescence, serum-stimulated (AID 1158); settings: A549 phospho-S6 cytoblot, 5 h, higher = more signal;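 also: serum-stimulated A549 lung adenocarcinoma cells; signal is phosphorylated S6 detected by cytoblot immunostaining with HRP secondary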
[18] = target: NADPH oxidase 2 (Homo sapiens) (UniProt P04839); assay: NOX2-dependent H2O2 signal modulators, primary screen, NOX inhibitor project, cell-based, HEK293-NOX2, PMA-stimulated, Amplex Red fluorescence (AID 1159); settings: 45 min, higher = more signal, called active from +8 up or from −8 down; also: test concentration not given here
Sequence of NADPH oxidase 2 (Homo sapiens) (P04839 whole entry, looked up): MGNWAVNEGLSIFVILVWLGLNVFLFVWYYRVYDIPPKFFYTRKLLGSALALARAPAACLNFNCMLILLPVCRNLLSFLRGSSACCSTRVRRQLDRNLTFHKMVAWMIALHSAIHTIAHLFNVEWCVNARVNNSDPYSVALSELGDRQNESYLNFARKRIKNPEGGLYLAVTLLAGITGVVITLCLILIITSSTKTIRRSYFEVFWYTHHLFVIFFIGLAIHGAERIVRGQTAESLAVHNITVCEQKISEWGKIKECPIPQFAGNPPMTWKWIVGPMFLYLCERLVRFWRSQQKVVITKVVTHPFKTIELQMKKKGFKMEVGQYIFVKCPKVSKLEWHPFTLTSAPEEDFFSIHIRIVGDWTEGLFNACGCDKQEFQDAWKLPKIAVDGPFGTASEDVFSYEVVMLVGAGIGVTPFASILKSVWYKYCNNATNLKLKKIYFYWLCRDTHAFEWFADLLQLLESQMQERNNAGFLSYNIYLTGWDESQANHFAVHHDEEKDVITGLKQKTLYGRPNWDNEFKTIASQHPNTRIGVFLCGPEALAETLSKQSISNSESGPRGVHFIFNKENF

[19] = target: NADPH oxidase 4 (Homo sapiens) (UniProt Q9NPH5); assay: NOX4-dependent H2O2 signal modulators, primary screen, NOX inhibitor project, cell-based, HEK293-NOX4, tetracycline-induced, Amplex Red fluorescence (AID 1160); settings: 45 min, higher = more signal, called active from +8 up or from −8 down
Sequence of NADPH oxidase 4 (Homo sapiens) (Q9NPH5 whole entry, looked up): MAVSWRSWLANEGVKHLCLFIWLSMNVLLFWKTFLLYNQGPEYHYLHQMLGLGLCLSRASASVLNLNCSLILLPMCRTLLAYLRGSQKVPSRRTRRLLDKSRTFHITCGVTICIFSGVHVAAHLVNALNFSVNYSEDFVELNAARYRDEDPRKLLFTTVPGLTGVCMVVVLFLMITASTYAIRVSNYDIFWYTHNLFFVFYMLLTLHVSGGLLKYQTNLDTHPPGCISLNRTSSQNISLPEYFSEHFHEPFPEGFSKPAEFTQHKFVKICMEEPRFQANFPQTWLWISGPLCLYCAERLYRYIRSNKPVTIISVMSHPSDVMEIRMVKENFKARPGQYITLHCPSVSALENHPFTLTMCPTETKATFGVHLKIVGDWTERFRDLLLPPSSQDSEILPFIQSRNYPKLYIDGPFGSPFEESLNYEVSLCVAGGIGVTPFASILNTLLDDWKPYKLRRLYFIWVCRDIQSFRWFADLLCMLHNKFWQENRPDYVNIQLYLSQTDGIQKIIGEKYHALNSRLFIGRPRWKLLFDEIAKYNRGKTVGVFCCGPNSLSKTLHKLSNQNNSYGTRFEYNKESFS

[20] = target: NADPH oxidase 5 (Homo sapiens) (UniProt Q96PH1); assay: NOX5-dependent H2O2 signal modulators, primary screen, NOX inhibitor project, cell-based, HEK293-NOX5, Amplex Red fluorescence (AID 1161); settings: HEK293-NOX5, ionomycin, 45 min, higher = more signal
Sequence of NADPH oxidase 5 (Homo sapiens) (Q96PH1 whole entry, looked up): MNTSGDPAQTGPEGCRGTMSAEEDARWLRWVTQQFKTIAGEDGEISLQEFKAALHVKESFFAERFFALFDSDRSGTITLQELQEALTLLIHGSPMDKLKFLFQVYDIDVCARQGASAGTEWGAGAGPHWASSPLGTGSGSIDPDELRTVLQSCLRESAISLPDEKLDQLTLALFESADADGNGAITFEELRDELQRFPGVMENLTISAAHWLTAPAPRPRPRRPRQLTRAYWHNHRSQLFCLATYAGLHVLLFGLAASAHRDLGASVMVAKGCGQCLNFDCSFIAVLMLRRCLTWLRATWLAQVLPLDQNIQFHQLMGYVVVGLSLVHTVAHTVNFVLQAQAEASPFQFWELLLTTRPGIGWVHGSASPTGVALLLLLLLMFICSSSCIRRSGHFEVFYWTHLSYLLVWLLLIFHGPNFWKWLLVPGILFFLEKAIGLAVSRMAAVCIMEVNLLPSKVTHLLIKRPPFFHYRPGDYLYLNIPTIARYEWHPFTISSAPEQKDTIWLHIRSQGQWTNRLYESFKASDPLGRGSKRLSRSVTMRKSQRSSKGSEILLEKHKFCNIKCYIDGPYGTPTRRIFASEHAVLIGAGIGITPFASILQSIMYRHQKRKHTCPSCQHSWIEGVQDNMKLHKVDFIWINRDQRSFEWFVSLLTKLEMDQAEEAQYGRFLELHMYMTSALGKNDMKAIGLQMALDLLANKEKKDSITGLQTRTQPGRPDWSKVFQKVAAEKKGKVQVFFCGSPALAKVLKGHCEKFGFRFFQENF

SMILES	composite z-score [1]	z-score [2]	z-score [3]	z-score [4]	z-score [5]	composite z-score [6]	composite z-score [7]	composite z-score (Torsin-1A (Homo sapiens) [8])	composite z-score (Torsin-1A (Homo sapiens) [9])	composite z-score [10]	z-score [11]	composite z-score [12]	z-score [13]	z-score [14]	z-score [15]	z-score [16]	z-score [17]	z-score [18]	z-score [19]	z-score [20]
CC(C)C(=C=CC[C@H](O)c1ccc(OCCO)cc1)CCO	0.803	-1.97 (inactive)	-0.596 (inactive)	3.49 (inactive)	0.36 (inactive)	0.0996	-0.179	1.37	0.653	2.05	-0.595 (inactive)	0.0945	9.47 (active)	1.99 (inactive)	1.11 (inactive)	0.553 (inactive)	-0.365	-1.06 (inactive)	-0.581 (inactive)	-1.96
COC(=O)[C@@]1(Cc2ccc(OC)cc2)[C@@H]2C(=CC(=O)[C@H]2CC(=O)C(=O)N2CCCC2)CN1C(=O)c1ccccc1	0.292	-1.76 (inactive)	0.745 (inactive)	-0.754 (inactive)	0.0528 (inactive)	0.571	0.0694	-0.234	0.31	-1.35	-0.97 (inactive)	0.114	5.48 (inactive)	0.368 (inactive)	1.51 (inactive)	1.18 (inactive)	0.0866	0.143 (inactive)	1.54 (inactive)	1.14
O=C1[C@@]23C=C(Br)[C@H](C[C@@H]2CCOC3)[C@@]12CO2	-0.0248	0.35 (inactive)	0.725 (inactive)	0.221 (inactive)	0.767 (inactive)	0.365	0.0792	0.441	0.219	0.534	-0.0625 (inactive)	-0.216	-0.306 (inactive)	-0.261 (inactive)	-0.0502 (inactive)	0.0369 (inactive)	-0.31	-0.172 (inactive)	0.723 (inactive)	-0.34
CN(C)C(=O)[C@@]1(CCS(=O)(=O)c2ccccc2)COC(c2ccc(OCCCO)cc2)=N1	0.623	-3.66 (inactive)	-0.26 (inactive)	-0.562 (inactive)	-0.793 (inactive)	0.0248	0.0589	1.24	2.51	-0.977	0.276 (inactive)	0.0244	25.6 (active)	8.3 (active)	1.69 (inactive)	1.26 (inactive)	0.313	-2.71 (inactive)	0.265 (inactive)	-0.621
C=CCOC(=O)[C@H]1[C@@H]2C(=O)O[C@@H](c3ccccc3)[C@@H](c3ccccc3)N2[C@@H](c2ccc(OCCOC(=O)[C@@H]3C[C@@H]4C(=O)N[C@@H](CC(C)C)C(=O)N4[C@@H]3c3ccc(O)cc3)cc2)[C@]12C(=O)Nc1ccccc12	0.384	-1.37 (inactive)	-1.04 (inactive)	-0.541 (inactive)	0.0707 (inactive)	0.359	0.0442	0.941	0.95	2.08	0.204 (inactive)	0.439	3.03 (inactive)	1.3 (inactive)	4.45 (inactive)	1.04 (inactive)	-0.197	1.63 (inactive)	1.18 (inactive)	1.49
O=C(OCc1ccccc1)C1=CCC2c3[nH]c4ccccc4c3C(=O)C1N2S(=O)(=O)c1ccccc1[N+](=O)[O-] (stereo not given)	0.794	-1.26 (inactive)	-0.00859 (inactive)	-0.0137 (inactive)	-0.451 (inactive)	0.745	0.11	0.498	0.497	0.488	-1.33 (inactive)	-0.192	7.08 (inactive)	2.13 (inactive)	0.105 (inactive)	1.1 (inactive)	-0.605	0.663 (inactive)	-0.294 (inactive)	-1.97
CCCC[C@@H]1C[C@H]1[C@@H](NC(=O)c1ccco1)c1ccccc1C(F)(F)F	0.667	-0.547 (inactive)	0.431 (inactive)	0.773 (inactive)	1.3 (inactive)	1.42	2.01	0.408	-0.0311	0.0509	-1.91 (inactive)	2.47	0.233 (inactive)	0.105 (inactive)	-0.104 (inactive)	0.471 (inactive)	-0.278	-0.295 (inactive)	-1.28 (inactive)	-1.26
C=C(CCCC)/C(=C/C[C@H](OC(=O)c1ccncc1)c1ccccc1OCCO)c1cnc2ccccc2c1	0.265	-0.401 (inactive)	0.0698 (inactive)	-0.583 (inactive)	0.494 (inactive)	1.74	-0.0471	0.609	0.712	1.45	-0.244 (inactive)	0.11	23.7 (active)	4.64 (inactive)	1.08 (inactive)	1.02 (inactive)	0.0376	-1.22 (inactive)	-0.281 (inactive)	-1.45
CCS[C@H]1[C@@H](C(=O)O)[C@H](c2ccc(C)cc2)N(S(=O)(=O)c2ccc(C)cc2)[C@@H]1CC	0.261	-0.0715 (inactive)	-0.54 (inactive)	-0.928 (inactive)	-0.334 (inactive)	0.68	0.206	-0.0832	0.477	-0.7	0.409 (inactive)	0.157	1.56 (inactive)	1.02 (inactive)	-0.129 (inactive)	0.831 (inactive)	-0.0726	0.983 (inactive)	-0.149 (inactive)	0.271
